Test results from PubChem BioAssay (NCATS).
Records with an inconclusive call do not appear. Calls of active or inactive are those of the source. Calls follow the shape of the dose curve; as a rule, active = well fitted inhibition curve with a large enough effect; inconclusive = small, poorly fitted or top-dose-only effect; inactive = no such curve, though single readings can be large or run the other way.

Assay: Primary qHTS for inhibitors of nuclear receptor binding SET domain protein 2 (NSD2) in an RCH-ACV wild type WT cells (2C) (AID 1645877); also: nearly all actives have a fitted effect of over 70% in size
Conditions: RCH-ACV (leukaemia line) NSD2 WT (2C) viability, CellTiter-Glo, 72 h; series mostly up to 44.9 µM; activity change, negative = cell killing: at the top concentration
Text: Assay Provider: Jonathan D. Licht, MD
University of Florida College of Medicine, Gainesville, FL
Mutations in epigenetic regulators are common in relapsed pediatric acute lymphoblastic leukemia (ALL). Here, we uncovered the mechanism underlying the relapse of ALL driven by an activating mutation of the NSD2 histone methyltransferase (p.E1099K). […] Correction of this mutation restored glucocorticoid sensitivity. The transcriptional response to glucocorticoids was blocked in NSD2 mutant cells due to depressed glucocorticoid receptor (GR) levels and the failure of glucocorticoids to autoactivate GR expression. […] Pre-treatment of NSD2 p.E1099K cell lines and PDX samples with PRC2 inhibitors reversed glucocorticoid resistance in vitro and in vivo.
High-throughput drug screening of isogenic RCH-ACV cell lines was performed at the National Center for Advancing Translational Science (NCATS), National Institutes of Health as previously described (1). Briefly, isogenic RCH-ACV NSD2 p.E1099K mutant (9B) and WT cells (2C) were plated at 500 cells/well in a 1536-well plate with a 72-hour incubation with compounds prior to addition of CellTiter-Glo to assess cell viability. NCATS libraries screened include: NPC, MIPE 5.0, Kinase and NPACT. To determine compound activity in the qHTS assay, the concentration-response data for each sample was plotted and modeled by a four-parameter logistic fit yielding IC50 and efficacy (maximal response) values. The area under the curve (AUC) of the dose-response curve ensures both efficacy (magnitude of cell killing) and potency (concentration that elicits cell killing) are accounted for in the analysis of activity.
1. Tobie D Lee, Olivia W Lee, Kyle R Brimacombe, Lu Chen, Rajarshi Guha, Sabrina Lusvarghi, Bethilehem G Tebase, Carleen Klumpp-Thomas, Robert W Robey, Suresh V Ambudkar, Min Shen, Michael M Gottesman, Matthew D Hall. A High-Throughput Screen of a Library of Therapeutics Identifies Cytotoxic Substrates of P-glycoprotein. Mol Pharmacol. 2019, Nov;96(5):629-640.
% is scaled to controls: 0 for no effect and ±100 for the full control effect; potency is read from the fitted curve at half-maximal effect.

Row | Compound | Potency | activity change, negative = cell killing | outcome
1 | C/C1=C/C[C@@H](/C(C)=C/c2csc(C)n2)OC(=O)C[C@H](O)C(C)(C)C(=O)[C@H](C)[C@@H](O)[C@@H](C)CCC1 | 41.7 nM (active) |  | 
2 | C[C@@H]1CC[C@@]2(OC1)O[C@H]1C[C@H]3[C@@H]4CC=C5C[C@@H](O[C@@H]6O[C@H](CO)[C@@H](O[C@@H]7O[C@@H](C)[C@H](O)[C@@H](O)[C@H]7O)[C@H](O)[C@H]6O[C@@H]6O[C@@H](C)[C@H](O)[C@@H](O)[C@H]6O)CC[C@]5(C)[C@H]4CC[C@]3(C)[C@H]1[C@@H]2C | 3320 nM (active) |  | 
3 | COC[C@H]1OC(=O)c2coc3c2[C@@]1(C)C1=C(C3=O)[C@@H]2CC[C@H](O)[C@@]2(C)C[C@H]1OC(C)=O | 11800 nM (active) |  | 
4 | C=C(C)[C@@H]1CCC(C)=C[C@H]1c1c(O)cc(CCCCC)cc1O | 20900 nM (active) |  | 
5 | Cn1c(COP(=O)(NCCBr)NCCBr)cnc1[N+](=O)[O-] | 18600 nM (active) |  | 
6 | c1cc2c(cc1C1OC[C@@H]3C(c4ccc5c(c4)OCO5)OC[C@H]13)OCO2 (stereo partly specified) |  | -42.8% (inactive) | 
7 | COc1cc(C)[nH]c(=O)c1CNC(=O)c1c(C)n([C@H](C)C2CCN(CC(F)(F)F)CC2)c2ccccc12 |  | -18.3% (inactive) | 
8 | COc1cc2cc(c1Cl)N(C)C(=O)C[C@H](OC(=O)C(C)C)[C@]1(C)O[C@@H]1[C@H](C)[C@@H]1C[C@@](O)(NC(=O)O1)[C@H](OC)/C=C/C=C(\C)C2 |  | -98% (inactive) | 
9 | COC(=O)[C@]12CCC(C)(C)C[C@@H]1[C@@H]1C(=O)C=C3[C@]4(C)C=C(C#N)C(=O)C(C)(C)[C@@H]4CC[C@@]3(C)[C@]1(C)CC2 | 326 nM (active) |  | 
10 | Cn1c(/C=C/CO)c(CO)c2c1C(=O)C=C(N1CC1)C2=O |  |  | inactive
11 | CC(C)[C@]12O[C@H]1[C@@H]1O[C@@]13[C@@]1(C)CCC4=C(COC4=O)[C@@H]1C[C@@H]1O[C@@]13C2=O | 33.2 nM (active) |  | 
12 | COC[C@@H]1OC(=O)c2coc3c2[C@]1(C)C1=C(C3=O)[C@H]2CC[C@H](O)[C@@]2(C)C[C@@H]1OC(C)=O | 651 nM (active) |  | 
13 | CC1(C)CC(O)CC(C)(C)N1O |  |  | inactive
14 | Cc1sc2c(c1C)C(c1ccc(Cl)cc1)=NC(CC(N)=O)c1nnc(C)n1-2 (stereo unspecified) | 132 nM (active) |  | 
15 | C/C=C(\C)C(=O)N[C@@H](c1ccccc1)[C@@H](O)C(=O)O[C@H]1C[C@@]2(O)[C@@H](OC(=O)c3ccccc3)[C@@H]3[C@]4(OC(C)=O)CO[C@@H]4C[C@H](O)[C@@]3(C)C(=O)[C@H](OC(C)=O)C(=C1C)C2(C)C | 26.3 nM (active) |  | 
16 | CC(=O)OC[C@H]1O[C@@H]([S-])[C@H](OC(C)=O)[C@@H](OC(C)=O)[C@@H]1OC(C)=O.CC[PH+](CC)CC.[Au] | 742 nM (active) |  | 

Row | Compound | Potency | activity change, negative = cell killing | outcome
17 | CCCCCCC(C)(C)c1cc(O)c2c(c1)OC(C)(C)C1CC=C(CO)C[C@H]21 (stereo partly specified) |  | -25.6% (inactive) | 
18 | C[C@H]1[C@H](O)[C@@H](C)/C=C/C=C/CC/C=C/C=C/C=C/C=C/[C@H](O[C@@H]2O[C@H](C)[C@@H](O)[C@H](N)[C@@H]2O)C[C@@H]2O[C@](O)(C[C@@H](O)[C@H](O)CC[C@@H](O)C[C@@H](O)C[C@@H](O)CC(=O)O[C@H]1C)C[C@H](O)[C@H]2C(=O)O |  | -12.4% (inactive) | 
19 | Cc1[nH]ncc1-c1cc2nc([C@@H]3CC4CCN3CC4)[nH]c(=O)c2s1 | 934 nM (active) |  | 
20 | C[C@@H](C1CC[C@@]2(O)C3=CC(=O)[C@@H]4C[C@@H](O)[C@@H](O)C[C@]4(C)[C@H]3CC[C@]12C)[C@H](O)CCC(C)(C)O (stereo partly specified) |  | -7.37% (inactive) | 
21 | N#CC(O[C@@H]1O[C@H](CO[C@@H]2O[C@H](CO)[C@@H](O)[C@H](O)[C@H]2O)[C@@H](O)[C@H](O)[C@H]1O)c1ccccc1 (stereo partly specified) |  | -29.8% (inactive) | 
22 | CC(C)(O)/C=C\C(=O)[C@](C)(O)[C@H]1[C@H](O)C[C@]2(C)[C@@H]3CC=C4[C@@H](C=C(O)C(=O)C4(C)C)[C@]3(C)C(=O)C[C@@]12C | 46.8 nM (active) |  | 
23 | COC12C(COC(N)=O)C3=C(C(=O)C(C)=C(N)C3=O)N1CC1C2N1C (stereo unspecified) | 1050 nM (active) |  | 
24 | CC(N[C@H]1C[C@@H]1c1ccccc1)c1ccc2c(c1)OCCO2 (stereo partly specified) |  | -20.6% (inactive) | 
25 | CN1C(=O)[C@@H](NC(=O)[C@H](CCC(F)(F)F)[C@H](CCC(F)(F)F)C(N)=O)N=C(c2ccccc2)c2ccccc21 |  | -23.1% (inactive) | 
26 | COC(=O)[C@@]12OC[C@]34[C@H]([C@@H](O)[C@@H]1O)[C@@]1(C)CC(=O)C(O)=C(C)[C@@H]1C[C@H]3OC(=O)[C@H](OC(=O)/C=C(\C)C(C)C)[C@@H]24 | 235 nM (active) |  | 
27 | C=C[C@H]1CN2CCC1C[C@@H]2[C@@H](O)c1ccnc2ccccc12 (stereo partly specified) |  | -18.4% (inactive) | 
28 | C[C@@]12OC(=O)[C@]1([C@@H](O)[C@@H]1C=CCCC1)NC(=O)[C@@H]2CCCl | 105 nM (active) |  | 
29 | CO/C1=C/C(C)=C\[C@@H](C)[C@@H](O)[C@@H](C)C/C(C)=C\C=C/[C@H](OC)[C@@H]([C@@H](C)[C@@H](O)[C@H](C)[C@@]2(O)C[C@@H](O)[C@H](C)[C@@H](C(C)C)O2)OC1=O | 39.3 nM (active) |  | 
30 | CC1(C)CC[C@]2(NC(=O)C(C)(F)F)CC[C@]3(C)[C@H](C(=O)C=C4[C@@]5(C)C=C(C#N)C(=O)C(C)(C)[C@@H]5CC[C@]43C)[C@@H]2C1 | 7420 nM (active) |  | 
31 | COC(=O)[C@]12CCC(C)(C)C[C@H]1[C@H]1C(=O)C=C3[C@@]4(C)C=C(C#N)C(=O)C(C)(C)[C@@H]4CC[C@@]3(C)[C@]1(C)CC2 | 5900 nM (active) |  | 
